High-throughput results (PubChem BioAssay)
TDP43 rescue: rescues yeast growth from TDP-43 toxicity; TDP-43 expressing yeast growth rescue, BacTiter-Glo, 24 h; Potency, µM (titrated, usually from 46.1 µM), for inactives: at the top dose growth rescue (activation), hits mostly activators; actives 1.8% (n = 410,000); AID 652104; also: % of control where 0% means no effect; nearly all actives have a fitted effect of over 50% in size
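Luminescence from BacTiter-Glo reports growth of TDP-43-expressing yeast after 24 hr at 30 deg C with compound. Cells were raffinose-pregrown to mid-log, then seeded in galactose medium at OD600=0.02.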
FUS suppressor: rescues growth of FUS-expressing yeast | Potency, µM (highest dose often 76.6 µM), usual class: activators | S. cerevisiae FUS-expressing, growth rescue, OD600, 24 h | actives 0.24% (n = 390,000);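 also: plate controls were DMSO vehicle for no effect and reference control for full effect; nearly all actives have a fitted effect of over 55% in size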
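Toxicity suppression screen in FUS-yeast. Cells induced with 2% galactose, starting OD 0.005, treated 24hr at 30C with compounds at multiple final concentrations; growth by OD600.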
Abeta rescue: compounds reversing amyloid beta toxicity in yeast | yeast expressing A-beta42, growth rescue, OD600, 48 h; response scale: 0% DMSO, 100% iron-clioquinol control | actives 0.063% (n = 410,000) | Potency, µM (doses to about 46.1 µM), actives largely listed as activators; also: nearly all actives have a fitted effect of over 55% in size
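Growth rescue measured by 600 nm absorbance after 48 h yeast culture at 30 C with compound. Values normalized between DMSO and an equimolar ferric chloride plus clioquinol control.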
aSyn rescue: inhibitors of alpha-synuclein toxicity in yeast | actives 0.14% (n = 370,000) | Yeast expressing alpha-synuclein, growth rescue, BacTiter-Glo, 24 h | Potency, µM (highest dose often 46.1 µM), for the others: at the top dose growth rescue (activation), hits mostly activators; also: % of control where 0% means no effect; nearly all actives have a fitted effect of over 65% in size
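Readout is rescue of growth in alpha-synuclein-expressing yeast, so inhibitors of toxicity appear as activators. Growth after 24 hr at 30 deg C in galactose medium is quantified by luminescence.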
Active calls of the source: *; [ ] = remark or other dose. An excerpt weighted towards active compounds, which were near 2.1% of everything screened. Calls follow the shape of the dose curve; as a rule, active = well fitted curve in the direction sought with a large enough effect; inconclusive = small, poorly fitted or top-dose-only effect, or another doubt; inactive = no such curve, though single readings can be large; an effect the other way counts as inactive or inconclusive. Potency is read from the fitted curve at half-maximal effect.

Results for COc1cccc2cc(-c3nc4ccccc4o3)c(=O)oc12 ?
TDP43 rescue: 3.2µM*; FUS suppressor: inactive; Abeta rescue: inactive; aSyn rescue: 3.2µM*

How did CC1=C(C#N)C(=O)NC(=O)/C1=C\c1ccc(-c2ccc(C)cc2[N+](=O)[O-])o1 do in these assays?
TDP43 rescue: 32µM*; FUS suppressor: inactive; Abeta rescue: inactive; aSyn rescue: 5%

What do the screens show for `Cc1cccc(C(=O)O/N=C(\N)c2ccc(Cl)cc2)c1`?
TDP43 rescue: 10µM*; FUS suppressor: inactive; Abeta rescue: inactive; aSyn rescue: -24%

What do the screens show for `COc1ccccc1-c1cc(-c2ccc(O)cc2)nc(N)c1C#N`?
TDP43 rescue: 32µM*; FUS suppressor: inactive; Abeta rescue: inactive; aSyn rescue: -9%

Results for COc1ccccc1C/C(N)=N/OC(=O)COc1cccc2ccccc12 ?
TDP43 rescue: 0%; FUS suppressor: inactive; Abeta rescue: inactive; aSyn rescue: 9%

How did O=C(Nc1ccc(-n2nncc2-c2ccccc2)cc1)c1ccccc1 do in these assays?
aSyn rescue: -2%

What do the screens show for `Cn1c(=O)c2c(nc(SCC(=O)Nc3ccc(F)cc3)n2Cc2ccccc2F)n(C)c1=O`?
TDP43 rescue: 16%; FUS suppressor: inactive; Abeta rescue: inactive

What do the screens show for `COc1cc2oc3ccc(C#Cc4ccccn4)cc3c(=O)c2cc1OC`?
TDP43 rescue: 9%; FUS suppressor: inactive; Abeta rescue: inactive; aSyn rescue: 13µM*

What do the screens show for `O=C(CSc1nc2c([nH]c3ccccc32)c(=O)n1-c1cccc(C(F)(F)F)c1)N1CCCC1`?
TDP43 rescue: 16%; FUS suppressor: inactive; Abeta rescue: inactive; aSyn rescue: 1%

Results for Cc1cccn2c(=O)cc(COc3cccc(NC(=O)c4ccccc4F)c3)nc12 ?
TDP43 rescue: 5%; FUS suppressor: inactive; Abeta rescue: inactive

How did CCc1cc2c(N3CCN(c4ccccc4)CC3)ncnc2s1 do in these assays?
TDP43 rescue: 13µM*; FUS suppressor: inactive; Abeta rescue: inactive; aSyn rescue: 12%

Results for O=C(CSc1nccn1Cc1ccco1)Nc1cc(C(F)(F)F)ccc1Cl ?
TDP43 rescue: 11%; FUS suppressor: inactive; Abeta rescue: inactive

How did Cc1ccc(OCCn2c(CCNC(=O)C3CCCCCC3)nc3ccccc32)cc1 do in these assays?
FUS suppressor: inactive

How did O=C(NCc1nc2ccccc2[nH]1)C1=C[C@H](c2ccc(Br)cc2)C[C@H](OCc2ccc(CO)cc2)O1 do in these assays?
TDP43 rescue: inconclusive; FUS suppressor: inconclusive; Abeta rescue: inactive; aSyn rescue: -7%

What do the screens show for `Cc1ccc(-c2nc(C(=O)NC3CCCCCC3)no2)cc1`?
TDP43 rescue: 18µM*; FUS suppressor: inactive; Abeta rescue: inactive; aSyn rescue: -3%

What do the screens show for `C=C1C(=O)[C@]23C[C@H]1CCC2[C@@]1(C)C(C[C@@H]3O)[C@](C)(C(=O)OC)CC[C@@H]1O` (some centres not stated)?
TDP43 rescue: 3.2µM*; FUS suppressor: inactive; Abeta rescue: inactive; aSyn rescue: -51%

How did O=C(c1ccccc1)c1ccccn1 do in these assays?
TDP43 rescue: -1%[0.397 µM]; FUS suppressor: inactive; Abeta rescue: inactive; aSyn rescue: 3%

What do the screens show for `N#CCC[C@H]1CC[C@]2(CCCN(c3ccccc3)C2)O1`?
FUS suppressor: inactive

What do the screens show for `S=C1NCN(Cc2ccco2)CN1CCc1ccccc1`?
TDP43 rescue: inconclusive; FUS suppressor: inactive; Abeta rescue: 14µM*; aSyn rescue: 3%

How did COc1ccc(C2c3[nH]c4ccccc4c3C[C@H]3C(=O)N(c4ccccc4C(=O)N4CCC(C(=O)O)CC4)C(=O)N23)cc1 (some centres not stated) do in these assays?
TDP43 rescue: 7%; FUS suppressor: 22µM*; Abeta rescue: inactive; aSyn rescue: 0%

Results for COc1ccc(N2CCN(C(=O)c3cnn(-c4ccc(F)cc4)c3-n3cccc3)CC2)cc1 ?
TDP43 rescue: inconclusive; FUS suppressor: inactive; Abeta rescue: inactive; aSyn rescue: 3%
